Out of some 24,000 compounds screened, about 65 (0.3%) were called active. This is one part of a sample in which actives are shown more often than they occur.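 The calls were made as follows: active = share of bacteria positive for the green fluorescent reporter and its mean brightness both inhibited by 50% or more; inactive = the rest, inconclusive results apart.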
Test: S. aureus quorum sensing inhibitors, primary screen, RNAIII-GFP reporter, flow cytometry (AID 527);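 also: 0% = AIP-stimulated control and 100% = unstimulated bacteria without AIP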
Details: S. aureus RN6390 RNAIII-GFP reporter, AIP-induced, flow cytometry 3 h, at 2 µM, stronger effect = higher value
[1] = measured here: inhibition of GFP MFI

## COC(=O)Cn1c(=NC(=O)CSCC(=O)Nc2cc(C)on2)sc2ccccc21
  inhibition: 0.4% (inactive)
[1]
  inhibition: 4.6%

## CCS(=O)(=O)N1CCCC(C(=O)NCCCN(C)Cc2ccccc2)C1 (stereo not drawn)
  inhibition: -4.7% (inactive)
[1]
  inhibition: -9.5%

## Cc1cc(=O)n2nc(N3CCCC3C(=O)NCCCN3CC(C)CC(C)C3)sc2n1 (stereo not drawn)
  inhibition: 2.5% (inactive)
[1]
  inhibition: 17.6%

## CCCCC(=O)Nc1cc(C)c2c(=O)oc3ccccc3c2n1
  inhibition: 43.3% (inactive)
[1]
  inhibition: 69.9%

## CC1CN(C(=O)c2ccc3c(c2)OCO3)OC(c2ccccc2)O1 (stereo not drawn)
  inhibition: 6% (inactive)
[1]
  inhibition: 10.1%

## CC(=O)NCC(=O)N(C)C(C(=O)Nc1ccc2c(c1)OCCO2)c1ccccc1 (stereo not drawn)
  inhibition: 0.7% (inactive)
[1]
  inhibition: 7.7%

## CCOC(=O)N1CCN(C(=O)c2cnc3n(c2=O)CCS3)CC1
  inhibition: -0.4% (inactive)
[1]
  inhibition: 7.7%

## CCCS(=O)(=O)N1CCCC(C(=O)N2CCN(c3ccccc3)CC2)C1 (stereo not drawn)
  inhibition: -1% (inactive)
[1]
  inhibition: -6.2%

## CCCCN(C)C(=O)c1ccc2c(c1)N(CC)C(=O)c1ccccc1S2(=O)=O
  inhibition: -3% (inactive)
[1]
  inhibition: -32.6%

## Cc1ccc(S(=O)(=O)NCC(=O)N(CC(=O)NC2CCCCC2)Cc2ccco2)cc1
  inhibition: 1% (inactive)
[1]
  inhibition: 1.8%

## Cc1cc(NC(=O)CSc2nnc(-c3ccc(Cl)s3)o2)no1
  inhibition: -5.9% (inactive)
[1]
  inhibition: -26.8%

## O=C(NCCc1ccccn1)c1ccc(COc2ccccc2)o1
  inhibition: -0.4% (inactive)
[1]
  inhibition: -1.9%

## Cc1noc(COc2ccccc2OCC(O)CNC(C)(C)C)n1 (stereo not drawn)
  inhibition: -0.1% (inactive)
[1]
  inhibition: 0.9%

## CC(C)(C)C(=O)CCN1C(=O)C2(OCCO2)c2ccccc21
  inhibition: -2.2% (inactive)
[1]
  inhibition: -21.9%

## O=C(C(Cc1ccccc1)n1cccc1)N1CCN(C2CCCCC2)CC1 (stereo not drawn)
  inhibition: -0.8% (inactive)
[1]
  inhibition: -1.7%

## COc1c(F)c(F)c(C(=O)O)c(Nc2ccccc2C)c1F
  inhibition: -1.7% (inactive)
[1]
  inhibition: -14%

## Cc1cccc(N2CCN(C(=O)C3CCN(S(=O)(=O)c4cnc[nH]4)CC3)CC2)c1C
  inhibition: -9.8% (inactive)
[1]
  inhibition: -17%

## O=C(CSc1nc2ccccc2o1)N1CCN(c2ccc(Cl)cc2)CC1
  inhibition: 0.5% (inactive)
[1]
  inhibition: 5.2%

## O=C(NCc1ccco1)C1CCCN(S(=O)(=O)c2cnc[nH]2)C1 (stereo not drawn)
  inhibition: 3.6% (inactive)
[1]
  inhibition: 9.1%

## CCOC(=O)c1cc(NC(=O)SCC(=O)O)c(C)nc1C
  inhibition: -1.6% (inactive)
[1]
  inhibition: -14.7%

## O=C(NCCCN1CCN(C2CCCCC2)CC1)Nc1ccccc1C(F)(F)F
  inhibition: -9.7% (inactive)
[1]
  inhibition: -13.2%

## O=C(CC(NCCN1CCOCC1)C(=O)O)Nc1cccc(Cl)c1 (stereo not drawn)
  inhibition: -0.4% (inactive)
[1]
  inhibition: 7.8%

## Cc1cccc(C(=O)OCC(=O)Nc2sc3c(c2C#N)CCC3)c1
  inhibition: 0% (inactive)
[1]
  inhibition: -2%

## COc1cc(C2C(C#N)=C(N)Oc3n[nH]c(-c4ccccn4)c32)cc(OC)c1OC (stereo not drawn)
  inhibition: -3.4% (inactive)
[1]
  inhibition: 8.1%

## O=C(CCOc1ccccc1)NCc1ccccc1
  inhibition: 1.7% (inactive)
[1]
  inhibition: 8.4%

## O=C(CC(NS(=O)(=O)c1ccc(Cl)cc1)c1ccco1)NC1CCCC1 (stereo not drawn)
  inhibition: 7.7% (inactive)
[1]
  inhibition: 13.1%

## COC(=O)c1ccc(NC(=O)C(C)N2C(=O)c3ccccc3C2=O)cc1 (stereo not drawn)
  inhibition: -1.2% (inactive)
[1]
  inhibition: -12.9%

## COc1cccc(CN2C(=O)CCC2(C)C(=O)NC2CCCCCC2)c1 (stereo not drawn)
  inhibition: -1.4% (inactive)
[1]
  inhibition: -12.5%

## CCOC(=O)CSc1nnc(CNC(=O)c2cccs2)n1-c1cc(OC)ccc1OC
  inhibition: 1.2% (inactive)
[1]
  inhibition: 29.5%

## CCC(=O)N1CCN=C1SCc1ccc(F)cc1
  inhibition: 1.7% (inactive)
[1]
  inhibition: 7.4%

## CCCOC(=O)c1cc2ccccc2oc1=O
  inhibition: 3.4% (inactive)
[1]
  inhibition: 8.3%

## CCOc1ccc(/C(O)=C2/C(=O)C(=O)N(Cc3cccnc3)C2c2ccc(N(C)C)cc2)c(C)c1 (stereo not drawn)
  inhibition: -1.8% (inactive)
[1]
  inhibition: -3.1%

## COc1ccc(S(=O)(=O)NC(CC(=O)NCc2ccccc2OC)c2ccco2)cc1 (stereo not drawn)
  inhibition: -0.4% (inactive)
[1]
  inhibition: -11.3%

## COc1ccc(N2CCN(C(=O)CNC(=O)c3ccc(C(C)(C)C)cc3)CC2)cc1
  inhibition: -5.2% (inactive)
[1]
  inhibition: -22.7%

## CCCn1c(C(O)c2ccc(OCC)cc2)nc2ccccc21 (stereo not drawn)
  inhibition: -2.6% (inactive)
[1]
  inhibition: -8.7%

## O=C(c1ccccc1)c1ccc2nc(N3CCCCC3)c3nncn3c2c1
  inhibition: -1.8% (inactive)
[1]
  inhibition: -34.9%

## CCOc1ccc(NC(=O)CC2NCCNC2=O)cc1 (stereo not drawn)
  inhibition: 0.5% (inactive)
[1]
  inhibition: 16.7%

## O=C(CCS(=O)(=O)Cc1ccccc1F)NCCCN1CCCCC1
  inhibition: -1.8% (inactive)
[1]
  inhibition: -2.4%

## CCOc1cc(C(=O)Nc2ncccn2)cc(OCC)c1OCC
  inhibition: -0.2% (inactive)
[1]
  inhibition: 0.7%

## O=C(Nc1nccs1)C1CCCN1S(=O)(=O)c1cccc2cccnc12 (stereo not drawn)
  inhibition: 10.8% (inactive)
[1]
  inhibition: 6.8%

## CCCCC(CC)C(=O)Nc1ccc(Cl)cn1 (stereo not drawn)
  inhibition: 0.6% (inactive)
[1]
  inhibition: 18.7%

## COCCCNC(=O)c1ccc2c(c1)ncn2-c1ccccc1OC
  inhibition: -3.4% (inactive)
[1]
  inhibition: -5.1%

## CCOC(=O)C1CCN(C(=O)C2CCN(S(=O)(=O)c3c(C)noc3C)CC2)CC1
  inhibition: -1.5% (inactive)
[1]
  inhibition: -40%

## O=C(CN1C(=O)CSc2ncccc21)N1CCOCC1
  inhibition: -5.1% (inactive)
[1]
  inhibition: -14.2%

## O=C(CSc1nnc(-c2c[nH]c3ccccc23)n1-c1ccc(F)cc1)NCc1ccco1
  inhibition: -0.1% (inactive)
[1]
  inhibition: 3.9%

## COc1ccc(-n2ncc3c(N4CCCc5ccccc54)ncnc32)cc1
  inhibition: -3.1% (inactive)
[1]
  inhibition: -2.2%

## CC(C)CCNC(=O)CCNS(=O)(=O)c1ccc(Cl)cc1
  inhibition: 2.3% (inactive)
[1]
  inhibition: 8%

## CN1CCN(S(=O)(=O)c2ccc3[nH]cc(C(=O)O)c(=O)c3c2)CC1
  inhibition: -2.2% (inactive)
[1]
  inhibition: -22.7%

## CCCCN(CC)C(=O)CN(C)S(=O)(=O)c1cccc2nsnc12
  inhibition: -1.2% (inactive)
[1]
  inhibition: -4.3%

## CNC(=O)NCCN1CCCC1=O
  inhibition: 7.2% (inactive)
[1]
  inhibition: 22.5%

## COc1cccc(N2CCN(C(=O)C3CCCN(S(=O)(=O)c4cnc[nH]4)C3)CC2)c1 (stereo not drawn)
  inhibition: -1.3% (inactive)
[1]
  inhibition: -0.6%

## COc1cc2[nH]c(=S)n(CCN3CCCCC3C)c(=O)c2cc1OC (stereo not drawn)
  inhibition: 2.3% (inactive)
[1]
  inhibition: 17.7%

## Cc1cccn2c(=O)c3cc(C(=O)NCc4ccccn4)n(C)c3nc12
  inhibition: -3.5% (inactive)
[1]
  inhibition: -9.7%

## COC(=O)c1cc(C(=O)OC)cc(N2C(=O)CC(N3CCN(c4ccccc4)CC3)C2=O)c1 (stereo not drawn)
  inhibition: 5.6% (inactive)
[1]
  inhibition: 38.5%

From PubChem BioAssay AID527 (NMMLSC, 2006)
